Test results reported in PubChem BioAssay AID1159580 (chemical genetic matrix, 2015).
The whole screen tested about 5,500 compounds, of which about 2,000 (36%) were called active. Not shown: some 18% with an inconclusive outcome. Cut-off read from the data, not from the text of the source: active = normalized growth mostly below about 0.91 (no sharp cut-off); inconclusive = no clear call, values can overlap the other calls; inactive = mostly above about 0.92. This is one part of the list.

Experiment: chemical genetic growth profiling, strain panel (AID 1159580);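 note: tested at 20 µM; growth read once vehicle control cultures reached saturation at 30 °C; 1 = growth at the plate median or of vehicle wells; lower values mean less growth of the strain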
Settings: S. cerevisiae deletion strains, growth OD

Measured: normalized growth

COc1cccc2c1CCC1=CC(=O)CC[C@@]12C
inactive: locus YAL013W, strain DEP1, stronger effect = lower value 0.996 | locus YAL021C, strain ccr4, stronger effect = lower value 1.02 | locus YAL026C, strain drs2, stronger effect = lower value 1.01 | locus YAL030W, strain snc1, stronger effect = lower value 0.986 | locus YBL061C, strain skt5, stronger effect = lower value 0.989 | locus YBR009C, strain hhf1, stronger effect = lower value 0.992 | locus YBR021W, strain FUR4, stronger effect = lower value 0.966 | locus YBR023C, strain chs3, stronger effect = lower value 1.01 | locus YBR171W, strain sec66, stronger effect = lower value 0.987 | locus YBR229C, strain ROT2, stronger effect = lower value 1 | locus YBR231C, strain swc5, stronger effect = lower value 1.02 | locus YBR279W, strain paf1, stronger effect = lower value 1 | locus YCL011C, strain gbp2, stronger effect = lower value 0.997 | locus YCL016C, strain dcc1, stronger effect = lower value 0.999 | locus YCL029C, strain bik1, stronger effect = lower value 0.985 | locus YCL069W, strain vba3, stronger effect = lower value 0.993 | locus YCR088W, strain abp1, stronger effect = lower value 0.994 | locus YDL005C, strain med2, stronger effect = lower value 1.02 | locus YDL035C, strain GPR1, stronger effect = lower value 0.976 | locus YDL040C, strain nat1, stronger effect = lower value 1 | locus YDL074C, strain BRE1, stronger effect = lower value 0.944 | locus YDL101C, strain DUN1, stronger effect = lower value 1.01 | locus YDL134C, strain PPH21, stronger effect = lower value 0.995 | locus YDL185W, strain tfp1, stronger effect = lower value 1 | locus YDL192W, strain arf1, stronger effect = lower value 0.993 | locus YDR001C, strain nth1, stronger effect = lower value 1 | locus YDR069C, strain doa4, stronger effect = lower value 0.987 | locus YDR101C, strain arx1, stronger effect = lower value 0.981 | locus YDR137W, strain rgp1, stronger effect = lower value 1.07 | locus YDR150W, strain NUM1, stronger effect = lower value 1 | locus YDR159W, strain sac3, stronger effect = lower value 0.997 | locus YDR162C, strain NBP2, stronger effect = lower value 0.966 | locus YDR195W, strain ref2 1.04 | locus YDR297W, strain sur2, stronger effect = lower value 0.995 | locus YDR318W, strain mcm21, stronger effect = lower value 0.973 | locus YDR334W, strain swr1, stronger effect = lower value 1.02 | locus YDR335W, strain msn5, stronger effect = lower value 1.01 | locus YDR388W, stronger effect = lower value 0.989 | locus YDR392W, strain spt3, stronger effect = lower value 0.984 | locus YDR502C, strain sam2, stronger effect = lower value 0.961 | locus YEL003W, strain gim4, stronger effect = lower value 1 | locus YEL037C, strain rad23, stronger effect = lower value 0.993 | locus YEL061C, strain CIN8 (second series), stronger effect = lower value 1.01 | locus YEL061C, strain CIN8, stronger effect = lower value 1 | locus YER015W, strain faa2, stronger effect = lower value 1.01 | locus YER016W, strain bim1, stronger effect = lower value 1 | locus YER110C, stronger effect = lower value 0.983 | locus YER111C, strain swi4, stronger effect = lower value 1 | locus YER155C, strain BEM2 (second series), stronger effect = lower value 0.989 | locus YER155C, strain BEM2, stronger effect = lower value 1 | locus YER167W, strain BCK2, stronger effect = lower value 0.996 | locus YFR010W, strain ubp6, stronger effect = lower value 1.01 | locus YGL078C, strain dbp3, stronger effect = lower value 0.998 | locus YGL086W, strain mad1, stronger effect = lower value 0.987 | locus YGL167C, strain pmr1, stronger effect = lower value 1 | locus YGL173C, strain kem1, stronger effect = lower value 0.993 | locus YGL227W, strain vid30, stronger effect = lower value 1.01 | locus YGL240W, strain doc1, stronger effect = lower value 0.995 | locus YGL248W, strain PDE1, stronger effect = lower value 0.996 | locus YGL253W, strain hxk2, stronger effect = lower value 1.02 | locus YGR078C, strain PAC10, stronger effect = lower value 0.983 | locus YGR135W, strain pre9, stronger effect = lower value 0.939 | locus YGR229C, strain SMI1, stronger effect = lower value 0.98 | locus YGR252W, strain gcn5, stronger effect = lower value 0.814 | locus YHR013C, strain ard1, stronger effect = lower value 0.967 | locus YHR027C, strain rpn1, stronger effect = lower value 1.01 | locus YHR030C, strain SLT2, stronger effect = lower value 0.994 | locus YHR079C, strain IRE1 (second series), stronger effect = lower value 0.973 | locus YHR094C, strain hxt1, stronger effect = lower value 0.998 | locus YHR129C, strain ARP1, stronger effect = lower value 0.995 | locus YHR142W, strain chs7, stronger effect = lower value 0.975 | locus YHR200W, strain rpn10, stronger effect = lower value 0.989 | locus YIL066C, strain RNR3, stronger effect = lower value 0.955 | locus YIL073C, strain SPO22, stronger effect = lower value 0.949 | locus YIL125W, strain kgd1, stronger effect = lower value 0.992 | locus YIR030C, strain dcg1, stronger effect = lower value 0.983 | locus YJL092W, strain hpr5, stronger effect = lower value 1.02 | locus YJL095W, strain BCK1 (second series), stronger effect = lower value 1 | locus YJL095W, strain BCK1, stronger effect = lower value 0.972 | locus YJL115W, strain asf1, stronger effect = lower value 1.01 | locus YJL129C, strain trk1, stronger effect = lower value 0.973 | locus YJL134W, strain LCB3, stronger effect = lower value 1.01 | locus YJL154C, strain vps35, stronger effect = lower value 1 | locus YJL164C, strain tpk1, stronger effect = lower value 0.996 | locus YJL166W, strain qcr8, stronger effect = lower value 0.987 | locus YJL168C, strain set2, stronger effect = lower value 0.984 | locus YJL187C, strain SWE1 (second series), stronger effect = lower value 0.989 | locus YJR043C, strain POL32, stronger effect = lower value 0.97
